Experimental findings from PubChem BioAssay (NCATS) are described below.

Records with an inconclusive call do not appear. Unmarked numbers belong to inactive results. The source made the active and inactive calls. Calls come from the whole dose curve; as a rule, active = well fitted curve in the direction sought with a large enough effect; inconclusive = small, poorly fitted or top-dose-only effect, or another doubt; inactive = no such curve, though single readings can be large; an effect the other way counts as inactive or inconclusive. Square brackets hold non-standard residues; d marks the D form. Peptide text beside a SMILES is read from it. ξ: configuration not given here. ξLac(3-iPr) = CC(C)CC(O)C(=O)O; NMeV = CN[CH](C(=O)O)C(C)C; βAla = NCCC(=O)O

Experiment [1] has as its target Aldehyde dehydrogenase, mitochondrial (Homo sapiens) (UniProt P05091). Kind of experiment: qHTS for Inhibitors of the Aldehyde Dehydrogenase Family (ALDH2) Primary screen (AID 2061308;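 note: plate controls were vehicle for no effect and reference inhibitor for full effect; nearly all actives have a fitted effect of over 55% in size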). (qHTS replaces the single test concentration by a dilution series.)
Experiment [2] deals with Retinaldehyde dehydrogenase 3 (Homo sapiens) (UniProt P47895). Kind of experiment: qHTS for Inhibitors of the Aldehyde Dehydrogenase Family (ALDH1A3) Validation screen (AID 2061312). Note: % is set by controls: 0 for no effect and ±100 for the full control effect; nearly all actives have a fitted effect of over 45% in size.
Experiment [3] shares this target. Nature of the experiment: qHTS for Inhibitors of the Aldehyde Dehydrogenase Family (ALDH1A3) Primary screen (AID 2061315).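 Note: plate controls were DMSO vehicle for no effect and reference inhibitor for full effect.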
Experiment [4] in a line: BET inhibitor-based combinations targeting novel dependencies in MECOM-rearranged (r) AML: SET-2 cell line (AID 2202231).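 Note: plate controls were DMSO treated cells for no effect and wells without cells for full effect; nearly all actives have a fitted effect of over 35% in size.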 Conditions: SET-2 AML cells viability, CellTiter-Glo luminescence, 48 h; viability: stronger effect = lower value, series mostly up to about 46 µM. The method in brief: (§1)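 Cells were plated at 500 per well and exposed to an 11-point dose series of each drug for 48 hr. Viability was measured by CellTiter-Glo luminescence, normalized to DMSO and empty-well controls, and summarized as AUC and per-cell-line Z-AUC.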

Experiment [5] can be described thus: BET inhibitor-based combinations targeting novel dependencies in MECOM-rearranged (r) AML: OCI-AML3 cell line (AID 2202232). Note: nearly all actives have a fitted effect of over 35% in size. Note: potency is the fitted concentration of half-maximal effect. Conditions: Potency: OCI-AML3 viability. The method in brief:
as §1

The nature of experiment [6]: BET inhibitor-based combinations targeting novel dependencies in MECOM-rearranged (r) AML: MV-4-11 cell line (AID 2202233). Note: nearly all actives have a fitted effect of over 45% in size. Note: potency is the fitted concentration of half-maximal effect. The method in brief:
(§2)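 Activity is given as area under the curve and as Z-AUC, mean-centred within each cell line. It comes from 11-point dose curves normalized to DMSO and empty wells. CellTiter-Glo luminescence was read after 48 hr drug exposure of 500 cells/well.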

A short description of experiment [7]: BET inhibitor-based combinations targeting novel dependencies in MECOM-rearranged (r) AML: HNT-34 cell line (AID 2202234). Note: nearly all actives have a fitted effect of over 35% in size. Note: potency is the fitted concentration of half-maximal effect. The method in brief:
as §2

Experiment [8] in a line: BET inhibitor-based combinations targeting novel dependencies in MECOM-rearranged (r) AML: UCSD-AML1 cell line (AID 2202235).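 Note: series mostly up to about 46 µM; plate controls were DMSO vehicle wells for no effect and blank wells for full effect; nearly all actives have a fitted effect of over 40% in size.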 The method in brief:
as §2

Experiment [9] is described as follows: BET inhibitor-based combinations targeting novel dependencies in MECOM-rearranged (r) AML: AML-191 cell line (AID 2202236; note: nearly all actives have a fitted effect of over 35% in size; note: potency is the fitted concentration of half-maximal effect). The method in brief: as §1
Experiment [10] can be described thus: BET inhibitor-based combinations targeting novel dependencies in MECOM-rearranged (r) AML: AML-194 cell line (AID 2202237;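 note: plate controls were vehicle wells for no effect and wells without cells for full effect; nearly all actives have a fitted effect of over 40% in size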). The method in brief: as §1

As to `Cc1c(-c2ccnn2C)cc(C(=O)NCc2ccc(S(C)(=O)=O)cn2)c(=O)n1-c1cccc(C(F)(F)F)c1`, the Potency result in experiment [1], in [2], in [3], in [5], in experiment [6] and in [7] was “inactive” throughout. The Potency result in experiment [8], in [9] and in [10] was “inactive” each time. In addition, the viability (in general, a read-out of living cells in per cent, often relative to untreated cells) in experiment [4] is 103%.
As for `CNCc1ccc(-c2[nH]c3cc(F)cc4c3c2CCNC4=O)cc1`, the Potency result in experiment [1] and in experiment [2] was “inactive” in each case. Also, the Potency in experiment [6] is 11.8 µM (active).
Regarding `COC(=O)C(CC1CCCC1)c1ccc(S(C)(=O)=O)cc1` (stereo not drawn), the Potency result in [1], in [2] and in experiment [3] was “inactive” throughout.
Take `Oc1ccc(-c2cnc3ccc(NCc4ccco4)nn23)cc1`: the Potency entry in experiment [1], in experiment [2] and in experiment [3] was “inactive” throughout.
Consider `CC(C)(C)C1CCN(C(=O)n2ncc(C(O)(c3ccccc3)c3ccccc3)n2)CC1`, for which the Potency entry in [1], in experiment [2] and in experiment [3] was “inactive” throughout.
`CCCCNc1nc(N)c2[nH]c(=O)n(Cc3ccc(OCCN(C)C)nc3)c2n1`: the Potency result in [1], in [2] and in experiment [3] was “inactive” in each case.
As to `COc1cccc(OC)c1-c1nc(C(=O)N[C@@H](CC(C)C)C(=O)O)cn1-c1ccnc2cc(Cl)ccc12`, the Potency entry in experiment [1], in experiment [2] and in experiment [3] was “inactive” in each case.
With `Cn1cc(-c2ccc(F)c(C(F)(F)F)c2)nc1C1CCN(c2ncnc3[nH]ncc23)CC1`, the Potency entry in experiment [1], in experiment [2], in [3], in [8] and in experiment [10] was “inactive” throughout. Moreover, the Potency is 0.742 µM (active) in experiment [5] and 20.9 µM (active) in [9].
In the case of `CN1CCN(c2nc(-c3ccc(C(=O)NC4(C(=O)NCC#N)CCCCC4)cc3)cs2)CC1`, the Potency result in [1], in [2] and in experiment [3] was “inactive” each time.
For the molecule `C=C(C)C1CCC(C)C12CC(O)C1(C)OC1C2OC(=O)C(N)CCC(=O)O` (stereo not drawn), the Potency entry in experiment [1] and in experiment [3] was “inactive” each time.
As for `CNC(=O)c1ccc2c(C(=Nc3cccc(CN(C)C)c3)c3ccccc3)c(O)[nH]c2c1`, the Potency entry in experiment [1], in experiment [2] and in experiment [8] was “inactive” each time. The Potency is 1.66 µM (active) in experiment [6] and 20.9 µM (active) in experiment [7].
As for `CN(C)CCn1cc(S(=O)(=O)c2cccc(F)c2)c2cccnc21`, the Potency result in [1] and in experiment [3] was “inactive” each time.
For the molecule `Cc1cc(C)c(S(=O)(=O)n2cc(C)cc2C)c(C)c1`, the Potency result in [1], in experiment [2] and in [3] was “inactive” in each case.
`COc1cc(F)c(C(C)C)cc1-c1ccc(C(F)(F)F)cc1CN1C(=O)OC(c2cc(C(F)(F)F)cc(C(F)(F)F)c2)C1C` (stereo not drawn): the Potency entry in experiment [1] and in [3] was “inactive” each time.
With `CCc1nn(CCO)c(CC)c1Oc1cc(C#N)cc(C#N)c1`, the Potency entry in experiment [1] and in [3] was “inactive” in each case.
For `CC(O)(CC(=O)O)CC(=O)OCc1ccc(O[C@@H]2O[C@H](CO)[C@@H](O)[C@H](O)[C@H]2O)cc1` (stereo partly drawn), the Potency entry in experiment [1] and in experiment [3] was “inactive” each time.
With `CC(C)CC1OC(=O)C2CCCN2C(=O)CCNC(=O)C(Cc2ccccc2)NC(=O)C(C(C)C)N(C)C(=O)C(C(C)C)N(C)C1=O` (stereo not drawn) (cyclo([ξLac(3-iPr)][NMeV][NMeV]F[βAla]P); configuration not given here), the Potency result in [1] and in experiment [3] was “inactive” in each case.
In the case of `CC1(C)CC[C@]2(C(=O)O[C@@H]3O[C@H](CO)[C@@H](O)[C@H](O)[C@H]3O)CC[C@]3(C)C(=CCC4[C@@]5(C)C[C@@H](O)[C@H](O)[C@](C)(C(=O)O)C5CC[C@]43C)C2C1O` (stereo partly drawn), the Potency result in [1] and in [3] was “inactive” in each case.
Take `CC(=O)NC1CC(=O)C23C(=O)NC(Cc4c[nH]c5ccccc45)C2C(C)=C(C)C(O)C3/C=C/CC(C)/C=C(/C)C(O)C1O` (stereo not drawn): the Potency entry in experiment [1] and in experiment [3] was “inactive” each time.
As for `Nc1ccc(-n2nc(C(F)(F)F)cc2C(F)(F)F)cc1`, the Potency result in [1] and in [3] was “inactive” throughout.
`CCC1C(=O)OC23C=C[C@@H]4C(C(=O)O)=CO[C@H](O[C@@H]12)[C@@H]43` (stereo partly drawn): the Potency entry in [1] and in experiment [3] was “inactive” in each case.
On to `COc1cc(C)c(C(=O)O[C@H]2[C@@H](OC(C)=O)[C@H](n3ccc(=O)[nH]c3=O)O[C@@H]2CO)c(OC)c1`, for which the Potency entry in [1] and in experiment [3] was “inactive” throughout.
With `C[C@@H]1O[C@@H](O[C@H]2[C@H](O)[C@@H](C(=O)O)O[C@@H](O[C@H]3CC[C@@]4(C)C(CC[C@]5(C)C4CC=C4C6CC(C)(C)CC[C@]6(C(=O)O)CC[C@]45C)C3(C)C)[C@@H]2O[C@@H]2O[C@H](CO)[C@@H](O)[C@H](O)[C@H]2O)[C@H](O)[C@H](O)[C@H]1O` (stereo partly drawn), the Potency result in experiment [1] and in experiment [3] was “inactive” each time.
On to `CC(C)(C)CCN1C[C@@H]2C(CNC(=O)c3cc(Cl)cc(Cl)c3)[C@@H]2C1` (stereo partly drawn), for which the Potency entry in experiment [1] and in experiment [3] was “inactive” in each case.
On to `CCn1cc(NC(=S)Nc2cc(Cl)ccc2OC)c(C(N)=O)n1`, for which the Potency result in experiment [1] and in experiment [3] was “inactive” throughout.
Take `C=C1C(=O)O[C@@H]2/C=C(\C)CC/C=C(\C(=O)O[C@@H]3O[C@H](CO)[C@@H](O)[C@H](O)[C@H]3O)CC[C@@H]12`: the Potency entry in experiment [1] and in experiment [3] was “inactive” each time.
`CC(C)=CCC[C@](C)(O)[C@H]1CC[C@]2(C)[C@@H]1[C@H](O)CC1[C@@]3(C)CC[C@H](O)C(C)(C)[C@@H]3[C@@H](O[C@@H]3O[C@H](CO)[C@@H](O)[C@H](O)[C@H]3O[C@@H]3O[C@H](CO)[C@@H](O)[C@H](O)[C@H]3O)C[C@]12C` (stereo partly drawn): the Potency result in experiment [1] and in [3] was “inactive” in each case.
In the case of `CC(C)(OC1OC(CO)C(O)C(O)C1O)C1CCC(O)(CO)C2CC(O)C(C)(O)C2C1` (stereo not drawn), the Potency result in experiment [1] and in experiment [3] was “inactive” throughout.
Turning to `CCC(C)C(=O)O[C@H]1C[C@](C)(O)[C@]23OC(C)(C)[C@H](C[C@H](OC(=O)c4ccccc4)[C@]2(COC(C)=O)[C@H]1OC(=O)C(C)CC)[C@H]3OC(C)=O` (stereo partly drawn), the Potency entry in experiment [1] and in experiment [3] was “inactive” in each case.
As for `COC(=O)C1=CO[C@@H](O[C@@H]2O[C@H](CO)[C@@H](O)[C@H](O)[C@H]2O)[C@@H]2C(COC(C)=O)=C[C@H](O)[C@H]12`, the Potency entry in experiment [1] and in [3] was “inactive” in each case.
For the molecule `CC(C)/C=C1\NC(=O)C(C(C)C)n2c1nc1ccccc1c2=O` (stereo not drawn), the Potency entry in experiment [1] and in [3] was “inactive” in each case.
Consider `Cc1sc2c(c1C)C(c1ccc(Cl)cc1)=N[C@H](CC(=O)NCCCCNC(=O)COc1cccc3c1C(=O)N([C@H]1CCC(=O)NC1=O)C3=O)c1nnc(C)n1-2`, for which the Potency entry in [1] and in experiment [3] was “inactive” throughout.
